Shown are actives, neighbours in structure and some others; about 6% of the full set was active somewhere.
Sfp inh = Sfp phosphopantetheinyl transferase inhibition. Biochemical Sfp PPTase activity, qHTS. Potency, µM, hits mostly inhibitors. actives 3.5% (n = 310,000). Q9F4F7. AID 1490;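 also: the enzyme is Sfp with the accession as filed and its product quenches rhodamine fluorescence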
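Fluorescence-quenching assay: 15 nM Sfp-PPTase preincubated 15 min at room temperature with compound, then 5 uM rhodamine-CoA and 12.5 uM BHQ-2-labelled YbbR peptide added. Fluorescence (ex 525/em 598 nm) read at start and after 30 min; difference gives rate.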
Tau fluor cs = counter-screen for tau fibril formation inhibitors | tau K18 P301L Alexa594 fluorescence, heparin fibrillization | AID 1463 | actives 0.93% (n = 280,000) | Potency, µM (highest dose often 57.7 µM); also: nearly all actives have a fitted effect of over 55% in size
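Human K18 P301L tau (15 uM unlabeled plus 0.24 uM Alexa 594-labeled, final) in 100 mM sodium acetate pH 7 was mixed with compound and 20 uM heparin and incubated 6 hr at 37 C.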
VDR inh = blocks the human vitamin D receptor; AID 504847; actives 0.93% (n = 400,000); P11473; VDR-SRC2-3 peptide fluorescence polarization, 2 h; Potency, µM, most hits filed as inhibitors
Target sequence (P11473 whole entry, looked up): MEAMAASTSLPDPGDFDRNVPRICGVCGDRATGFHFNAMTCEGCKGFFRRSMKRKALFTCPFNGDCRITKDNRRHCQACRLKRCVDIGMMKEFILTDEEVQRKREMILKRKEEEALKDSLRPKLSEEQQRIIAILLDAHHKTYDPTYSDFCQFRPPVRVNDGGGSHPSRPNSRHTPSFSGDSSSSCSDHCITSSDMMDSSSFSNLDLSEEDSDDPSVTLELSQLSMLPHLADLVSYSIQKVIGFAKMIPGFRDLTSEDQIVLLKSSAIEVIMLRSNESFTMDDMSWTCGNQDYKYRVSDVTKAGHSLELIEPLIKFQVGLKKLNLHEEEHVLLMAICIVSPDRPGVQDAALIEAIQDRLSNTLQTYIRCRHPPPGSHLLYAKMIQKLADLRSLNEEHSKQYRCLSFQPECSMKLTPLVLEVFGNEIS
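Two reagent solutions held at 4 deg C in the dark were dispensed, compounds pinned at 23 nl, and the mixture incubated 2 h at room temperature. Read-out: fluorescence polarization of VDR–SRC2-3 peptide binding.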
PLK1 PBD block = PLK1 (human) polo-box domain binding inhibition. P53350. Plk1 PBD binding of FITC phosphopeptide, fluorescence polarization. Potency, µM, usual class: inhibitors. actives 2.8% (n = 360,000). AID 720504; also: series mostly up to about 57 µM; nearly all actives have a fitted effect of over 65% in size
Tau ThT inhib = inhibitors of human tau fibril formation, thioflavin T binding | recombinant tau K18 P301L (four-repeat tau fragment), heparin-induced fibrillization, ThT fluorescence | Potency, µM (doses to about 57.4 µM), hits mostly inhibitors | actives 2.1% (n = 270,000); also: nearly all actives have a fitted effect of over 55% in size
Target sequence (P10636 561-689 P618L limits assumed): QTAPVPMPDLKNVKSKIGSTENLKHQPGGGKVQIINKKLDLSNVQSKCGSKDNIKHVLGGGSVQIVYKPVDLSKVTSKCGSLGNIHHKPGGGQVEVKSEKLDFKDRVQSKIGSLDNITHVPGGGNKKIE
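Heparin-induced fibrillization of the P301L-mutant K18 repeat-domain fragment of human tau was followed by ThT binding in quantitative high-throughput format.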
Tau fibril FP = tau fibrillization inhibition (FP); K18 P301L tau heparin fibrillization, Alexa594 FP, 6 h; AID 1468; actives 0.39% (n = 280,000); Potency, µM (highest dose often 57.7 µM), hits mostly inhibitors; also: nearly all actives have a fitted effect of over 55% in size
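FP of Alexa 594-tau after heparin (20 uM) induction. Substrate: human K18 P301L, 15 uM unlabeled, 0.24 uM labeled. Buffer 100 mM sodium acetate pH 7. 6 hr, 37 C.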
A number is an active result; i = inactive; ? = inconclusive; nt = no result given; [ ] = another dose, or the depositor's remark. Calls follow the shape of the dose curve; as a rule, active = well fitted curve in the direction sought with a large enough effect; inconclusive = small, poorly fitted or top-dose-only effect, or another doubt; inactive = no such curve, though single readings can be large; an effect the other way counts as inactive or inconclusive.

SMILES	Sfp inh	Tau fluor cs	VDR inh	PLK1 PBD block	Tau ThT inhib	Tau fibril FP
CCOc1ccccc1NC(=O)N1CCC2(CC1)Oc1ccccc1C(=O)N2Cc1ccccc1F	nt	i	i	nt	i	i
S=c1[nH]c(-c2ccccc2)cn1/N=C/c1ccc(Br)cc1	i	i	?	i	?	i
COCC(=O)OC1CCn2c1nc1c2C(=O)C(C)=C(NC(C)=O)C1=O (stereo not drawn)	nt	nt	i	i	nt	nt
CCOc1cc([N+](=O)[O-])cc(/C=C2/NC(=O)N(Cc3ccccc3F)C2=O)c1O	i	?	i	i	14µM	i
S=C(NCCc1ccccc1)N/N=C/C1CCCCC1	i	i	nt	nt	i	i
Cc1ccc(C(=O)Nc2ccc(S(=O)(=O)O)c3cc(S(=O)(=O)O)cc(S(=O)(=O)O)c23)cc1NC(=O)c1cccc(NC(=O)Nc2cccc(C(=O)Nc3cc(C(=O)Nc4ccc(S(=O)(=O)O)c5cc(S(=O)(=O)O)cc(S(=O)(=O)O)c45)ccc3C)c2)c1	i	?	22µM	nt	?	?
Oc1c(Cl)cc(CN2CCCCC2)c2cccnc12	i	nt	nt	nt	nt	nt
N#Cc1ccc(CS(=O)(=O)c2nnnn2-c2ccccc2)cc1	i	i	44.7µM	nt	?	?
CCn1c(C)c(C)c2cc(C(=O)NC3CCCCCC3)ccc21	i	nt	i	i	nt	nt
C=CCn1c(SCc2nc3ccccc3c(=O)[nH]2)nc2ccccc2c1=O	50.1µM	i	i	i	i	i
CCOC(=O)/C(=N/Nc1ccccc1)c1csc(Nc2ccccc2)n1	i	7.1µM[quencher]	i	i	?	?
CN1CCc2nc3sc(C(=O)Nc4cccc(C#N)c4)c(N)c3cc2C1	nt	?	i	nt	12.6µM	i
COc1cc2c(cc1OC)CN(c1ccc3ccccc3n1)CC2	56µM	nt	i	i	nt	nt
Cc1noc(C)c1-c1cncnc1N1CCN(C)CC1	i	nt	31.6µM	nt	nt	nt
Cc1ccc(C)c(/C=N/n2cc(-c3ccccc3)[nH]c2=S)c1	i	i	i	i	?	i
CC1(Cc2cc(Cl)ccc2C(F)(F)F)C(=O)Nc2cc(C(F)(F)F)ccc21 (stereo not drawn)	nt	nt	nt	i	nt	nt
COc1ccc2cc(C(=O)/C=C/c3cc(OC)c(O)c(OC)c3)ccc2c1	i	nt	i	i	nt	nt
CCCOC(=O)C1=C(C)NC(=O)NC1c1ccc(Br)s1 (stereo not drawn)	i	i	i	24µM	i	i
Cc1ccc(NC(=O)C2CCC(CNS(=O)(=O)c3ccc4c(c3)CCCC(=O)N4)CC2)cc1F (stereo not drawn)	nt	i	i	nt	i	i
COCCN(C(=S)Nc1c(C)cc(C)cc1C)C(C)c1cccs1 (stereo not drawn)	50µM	i	i	?	i	i
Cc1ccc(/C=C/c2onc(C)c2S(=O)(=O)N2CCC(C(=O)NCc3ccc(C)o3)CC2)cc1	nt	i	i	nt	i	?
CC(=O)NC12CC3CC(C1)CC(C(=O)N1CCN(c4ncccn4)CC1)(C3)C2	nt	nt	i	i	nt	nt
C[C@@H](C(=O)NCc1ccccc1)[C@@H]1C[C@@]1(C)[C@@H](NC(=O)OCc1ccccc1)c1ccccc1	i	i	i	i	?	i
CC(C)C(=O)N1CCN(c2ccc([N+](=O)[O-])c(NC(C)c3ccccc3)c2)CC1 (stereo not drawn)	i	i	?	i	16µM	i
c1ccc(CNc2ncncc2-c2ccoc2)cc1	i	nt	50µM	nt	nt	nt
SMILES	Sfp inh	Tau fluor cs	VDR inh	PLK1 PBD block	Tau ThT inhib	Tau fibril FP
CCN(CC)c1ccc(/C=N/Nc2ccc(C)cc2)c(O)c1	39.8µM	?	i	?	25.1µM	i
S=C(NCc1ccccc1)Nc1cccc2cnccc12	56.2µM	nt	i	?	nt	nt
COC(=O)c1sc(NC(=O)c2ccco2)c(C#N)c1C	40µM	i	i	24µM	nt	i
C=CCNc1nc(-c2c(C)nc3ncccn23)cs1	i	nt	i	i	nt	nt
CC(C)OC(=O)CC(=O)c1sc2nc3c(cc2c1N)CN(C)CC3	44.7µM	i	i	i	?	i
CC(=O)Nc1ccc2nc(-c3ccco3)[nH]c2c1	i	i	i	i	i	i
O=C(c1ccc(S(=O)(=O)N2CCCC2)cc1)N1CCCCC1	nt	nt	i	i	nt	nt
OC(CNCc1ccncc1)c1ccccc1 (stereo not drawn)	i	nt	i	27µM	nt	nt
O=[N+]([O-])c1nn(-c2ccc3c(c2)OCCO3)n(O)c1=Nc1ccc(Cl)cc1	i	?	i	i	14µM	?
Cc1nn2c(=O)cc(COC(=O)c3ccccc3NC(=O)c3cccs3)nc2s1	nt	i	i	nt	i	i
Cc1ccccc1OCC(=O)Nc1ccc(-c2nc3ccccc3o2)cc1	nt	i	i	nt	?	?
CCOC(=O)/C(C#N)=C/c1cn(CCC(=O)O)nc1-c1ccccc1	i	i	i	29.9µM	i	i
CC1Cc2ccccc2N1S(=O)(=O)c1nnc(NC(=O)c2cccc(F)c2)s1 (stereo not drawn)	nt	i	i	nt	?	i
CC(NC(=O)Cn1nc(C(=O)O)c2ccccc2c1=O)c1ccccc1 (stereo not drawn)	i	i	i	29.9µM	i	i
COc1cc(C(=S)N2CCCCC2)ccc1OCC(=O)Nc1ccccc1Cl	i	i	i	i	?	i
CC(=O)N1CCN(c2ccc([N+](=O)[O-])c(NCC3CCCO3)c2)CC1 (stereo not drawn)	i	i	i	i	14µM	i
CCN1CCN(CC(=O)Nc2cc(S(=O)(=O)N3CCCCC3)ccc2Cl)CC1	nt	nt	i	i	nt	nt
CCOC1=C2[C@H](c3ccc(CC)cc3)N(S(=O)(=O)c3ccc(C)cc3)C[C@H]2C(C#N)(C#N)C(C#N)(C#N)C1	nt	nt	nt	16.8µM	nt	nt
Cc1ccc(S(=O)(=O)N2C[C@H]3C(=O)C[C@@H](c4ccc(Cl)cc4)N(S(=O)(=O)c4ccccc4C)[C@H]3C[C@H]2c2ccccc2)cc1	nt	nt	nt	i	nt	nt
Cc1ccc(CCNC(=O)C23CN(Cc4ccccc4)CC2C(c2ccc([N+](=O)[O-])cc2)=NO3)cc1 (stereo not drawn)	10µM	i	i	i	i	?
c1ccc(N=c2nc(-c3ccccc3)n(-c3ccccc3)s2)cc1	nt	nt	i	nt	nt	nt
CCc1nc2ccc(C(=O)N3CCN(S(=O)(=O)CC)CC3)cn2c1N(CC)C(=O)NCCc1ccccc1	nt	nt	nt	i	nt	nt
CN(C)c1ccc(C(CNC(=O)c2c(F)cccc2Cl)N2CCOCC2)cc1 (stereo not drawn)	nt	i	i	nt	i	i
CC(C)C(C=Cc1ccccc1)=NNS(=O)(=O)c1ccccc1	nt	nt	nt	i	nt	nt
S=C(NCCc1ccccc1)NN=C1CCCCCC1	i	i	i	27µM	i	i
O=C(CSc1ncccc1C(=O)O)NC1CCCCCCC1	i	i	i	26.7µM	i	i
CCOC(=O)c1cc2c(=O)n3ccccc3nc2n(Cc2ccco2)c1=NC(=O)c1ccc(Br)cc1	nt	i	89.1µM	nt	i	i

Source: PubChem
